Screens deposited in PubChem by National Center for Advancing Translational Sciences (NCATS).
Compounds with a hit are over-represented: about 6.9% of the library has one in this group of screens.
PLK1 PBD block = qHTS for Inhibitors of PLK1-PDB (polo-like kinase 1 - polo-box domain): Primary Screen | Plk1 PBD binding of FITC phosphopeptide, fluorescence polarization | Potency, µM, for the others: max response, negative = inhibition, actives largely listed as inhibitors | 360,000 compounds, 2.8% hits | AID 720504, 2013; also: series mostly up to about 57 µM; % is scaled to controls: 0 for no effect and ±100 for the full control effect; nearly all actives have a fitted effect of over 65% in size
L3MBTL1 inh = qHTS Assay for the Inhibitors of L3MBTL1; Lethal(3)malignant brain tumor-like protein 1 (Homo sapiens), Q9Y468; AlphaScreen L3MBTL1–H3K9me1 peptide binding; Potency, µM (top dose mostly 57.1 µM), without a hit: top-dose activity, negative = inhibition, usual class: inhibitors; 230,000 compounds, 0.66% hits; AID 485360, 2010; also: % is scaled to controls: 0 for no effect and ±100 for the full control effect; nearly all actives have a fitted effect of over 60% in size
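AlphaScreen proximity signal between nickel-chelate acceptor and streptavidin donor beads (final 10 ug/mL) reports binding of 50 nM L3MBTL1 to 75 nM biotin-H3 K9me1 peptide; complex incubated with compounds 30 min at room temperature; cefsulodin titration as control.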
VDR inhibitor = Inhibitors of the vitamin D receptor (VDR): qHTS. VDR-SRC2-3 peptide fluorescence polarization, 2 h. AID 504847, 2011. 400,000 compounds, 0.93% hits. Vitamin D3 receptor (Homo sapiens), P11473. Potency, µM, inactives show max response, negative = inhibition, hits mostly inhibitors; also: % is scaled to controls: 0 for no effect and ±100 for the full control effect
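Fluorescence polarization assay of small-molecule disruption of VDR binding to coregulator peptide SRC2-3. Compounds and controls pin-transferred, then read after 2 h incubation at ambient room temperature.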
HP1b binding inh = HTS for Inhibitors of HP1-beta Chromodomain Interactions with Methylated Histone Tails. Chromobox protein homolog 1 (Homo sapiens), P83916. AlphaScreen HP1-beta / biotin-H3K9me3 peptide binding. Potency, µM (top dose mostly 114 µM), without a hit: at the top dose activity change, negative = inhibition, actives largely listed as inhibitors. 390,000 compounds, 0.56% hits. AID 540317, 2011; also: nearly all actives have a fitted effect of over 70% in size
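HP1-beta protein (50 nM final) preincubated 30 min at room temperature with biotinylated H3(1-18)K9me3 peptide (50 nM) in PBS pH 7.4, 0.01% Tween-20, then compound added for 30 min. AlphaScreen streptavidin donor/nickel chelate acceptor beads (10 ug/mL final), 30 min dark, luminescence read.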
BAZ2B block = qHTS Assay for Inhibitors of BAZ2B | Potency, µM (doses to about 114 µM), without a hit: at the highest dose activity change, negative = inhibition, actives largely listed as inhibitors | 360,000 compounds, 4.4% hits | AlphaScreen BAZ2B-H3K14Ac peptide displacement | Bromodomain adjacent to zinc finger domain protein 2B (Homo sapiens), Q9UIF8; also: % is scaled to controls: 0 for no effect and ±100 for the full control effect; nearly all actives have a fitted effect of over 60% in size
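AlphaScreen luminescence quantifies BAZ2B engagement of H3K14Ac peptide; the protein and biotinylated peptide are both at 50 nM final, buffer PBS pH 7.4 with 0.01% Tween-20, all steps at room temperature.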
JMJD2A Tudor inh = qHTS Assay for Inhibitors of JMJD2A-Tudor Domain. Potency, µM (top dose mostly 114 µM), for the others: at the top dose activity change, negative = inhibition, actives largely listed as inhibitors. 390,000 compounds, 4.4% hits. AlphaScreen JMJD2A-Tudor / H3K4me3 peptide binding. Lysine-specific demethylase 4A (Homo sapiens), O75164. AID 504339, 2011; also: % is scaled to controls: 0 for no effect and ±100 for the full control effect; nearly all actives have a fitted effect of over 50% in size
The depositor's hits bear a star; [ ] = another dose, or the depositor's remark. Calls follow the shape of the dose curve; as a rule, active = well fitted curve in the direction sought with a large enough effect; inconclusive = small, poorly fitted or top-dose-only effect, or another doubt; inactive = no such curve, though single readings can be large; an effect the other way counts as inactive or inconclusive. Potency is read from the fitted curve at half-maximal effect.

How did COc1ccc(NS(=O)(=O)c2ccc(F)c(Cl)c2)cn1 do in these assays?
PLK1 PBD block: inconclusive; VDR inhibitor: 79µM*; HP1b binding inh: 12%; BAZ2B block: -3%; JMJD2A Tudor inh: -22%

How did Cc1cccc(NC(=O)CSC2=Nc3ccccc3C3=NC(CCC(=O)NCc4ccco4)C(=O)N23)c1 (stereo not drawn) do in these assays?
VDR inhibitor: -5%; HP1b binding inh: 11%; BAZ2B block: -37%; JMJD2A Tudor inh: -20%

Results for O=C(Nc1ccccc1Cl)c1cc(C2CCCCN2C(=O)CCCc2ccccc2)on1 (stereo not drawn) ?
PLK1 PBD block: -1%

What do the screens show for `Clc1cccc(-c2nn3c(Cn4cnc5ccccc54)nnc3s2)c1`?
PLK1 PBD block: 11µM*; L3MBTL1 inh: -14%; VDR inhibitor: inconclusive; HP1b binding inh: -28%; BAZ2B block: -1%; JMJD2A Tudor inh: -28%

How did CCOC(=O)c1c(S(=O)(=O)N2CCC(C(=O)NCc3ccccc3Cl)CC2)c(C)n(C)c1C do in these assays?
VDR inhibitor: 12%; HP1b binding inh: 24%; BAZ2B block: -15%; JMJD2A Tudor inh: -20%

What do the screens show for `COc1ccc(C(=O)N/C(=C\c2ccco2)C(=O)OCc2ccco2)cc1`?
PLK1 PBD block: -8%; VDR inhibitor: 3%; HP1b binding inh: -6%; BAZ2B block: -35%; JMJD2A Tudor inh: -17%

How did CCOC(=O)C1CCCN(c2c(C(=O)c3ccc(C)cc3)cnc3ccc(OCC)cc23)C1 (stereo not drawn) do in these assays?
VDR inhibitor: -11%; HP1b binding inh: -17%; BAZ2B block: 50µM*; JMJD2A Tudor inh: 35µM*

What do the screens show for `CCCN(C(=O)CCc1nc(-c2ccccc2F)no1)c1ccc(CC)cc1`?
VDR inhibitor: -7%; HP1b binding inh: 121%; BAZ2B block: 108%; JMJD2A Tudor inh: 73%

Results for COc1ccc(NC(=O)Cn2nnc3sc4c(c3c2=O)CCCC4)cc1 ?
VDR inhibitor: -15%; HP1b binding inh: 8%; BAZ2B block: -12%; JMJD2A Tudor inh: -20%

What do the screens show for `COc1cccc(CNC(C)C(=O)Nc2ccc3c(c2)OCCO3)c1` (stereo not drawn)?
PLK1 PBD block: -11%; VDR inhibitor: -7%; HP1b binding inh: inconclusive; BAZ2B block: inconclusive; JMJD2A Tudor inh: 3.2µM*

Results for Cc1ccc(-c2cc(C(=O)NC3=NCCS3)c3cc(Br)ccc3n2)o1 ?
L3MBTL1 inh: 32µM*; BAZ2B block: 14%

Results for O=C(Nc1ccc(Cl)cc1)Nc1cnccn1 ?
PLK1 PBD block: 30µM*; L3MBTL1 inh: 8%; VDR inhibitor: 4%; HP1b binding inh: 12%; BAZ2B block: -12%; JMJD2A Tudor inh: -13%

Results for CC(OC(=O)C1CSC2(c3ccc(F)cc3)CCC(=O)N12)C(=O)NC(N)=O (stereo not drawn) ?
PLK1 PBD block: -1%; L3MBTL1 inh: 8%; VDR inhibitor: 10%; HP1b binding inh: 28%; BAZ2B block: -5%; JMJD2A Tudor inh: -1%

How did C=CCn1cnc2c(sc3nc(C)cc(C)c32)c1=O do in these assays?
PLK1 PBD block: -10%; L3MBTL1 inh: 0%; VDR inhibitor: -12%; HP1b binding inh: 42%; BAZ2B block: -1%; JMJD2A Tudor inh: -17%

How did O=[N+]([O-])c1cc2c(c3cccnc13)COCO2 do in these assays?
PLK1 PBD block: -15%; VDR inhibitor: -4%; HP1b binding inh: inconclusive; JMJD2A Tudor inh: 25µM*

Results for CCc1cccc(NS(=O)(=O)c2ccc(-n3cccn3)cc2)c1 ?
PLK1 PBD block: 30µM*; VDR inhibitor: -19%; HP1b binding inh: -7%; BAZ2B block: -4%[57.1 µM]; JMJD2A Tudor inh: -8%

How did Cc1cccc(OCCn2c(=S)[nH]c3ccccc32)c1 do in these assays?
PLK1 PBD block: 6µM*; L3MBTL1 inh: inconclusive; VDR inhibitor: inconclusive; HP1b binding inh: -61%; BAZ2B block: inconclusive; JMJD2A Tudor inh: inconclusive

How did NC(=O)C1CCN(c2cc(Cl)nc(N)n2)CC1 do in these assays?
PLK1 PBD block: 8.4µM*; L3MBTL1 inh: 8%; VDR inhibitor: 79µM*; HP1b binding inh: -24%; BAZ2B block: -19%; JMJD2A Tudor inh: 10µM*

How did CCCS(=O)(=O)NC(=O)C1(C)CCN(C(=O)c2cc(C)nn2C(C)(C)C)C1 (stereo not drawn) do in these assays?
PLK1 PBD block: -1%

How did COc1ccc(S(=O)(=O)NCCSCc2ccco2)cc1OC do in these assays?
PLK1 PBD block: -4%; VDR inhibitor: 10%; HP1b binding inh: 8%; BAZ2B block: 56µM*; JMJD2A Tudor inh: -34%

How did COc1ccc(CCNC(=O)CCN2C(=O)C3CC=CCC3C2=O)cc1OC (stereo not drawn) do in these assays?
PLK1 PBD block: 24µM*; L3MBTL1 inh: 0%; VDR inhibitor: 9%; HP1b binding inh: -11%; BAZ2B block: -2%; JMJD2A Tudor inh: -36%[11.4 µM]

What do the screens show for `COC(=O)N1C(=O)[C@@](Cc2ccccc2)(c2ccccc2)N1C(=O)OC`?
PLK1 PBD block: 30µM*; L3MBTL1 inh: 8%; VDR inhibitor: inconclusive; HP1b binding inh: 38%; BAZ2B block: -7%; JMJD2A Tudor inh: -21%

What do the screens show for `CCOc1ccc(CN(CC)C(=O)c2ccc3c(c2)[nH]c(=O)c(=O)n3CC)cc1OC`?
PLK1 PBD block: 2%; VDR inhibitor: -25%; HP1b binding inh: -9%; BAZ2B block: -1%; JMJD2A Tudor inh: -2%

What do the screens show for `N#CCN(CC#N)C(=O)C1c2ccccc2Oc2ccccc21`?
PLK1 PBD block: 24µM*; VDR inhibitor: -15%; HP1b binding inh: 14%; BAZ2B block: -7%; JMJD2A Tudor inh: 40µM*

What do the screens show for `COc1ccccc1NC(=O)CSc1nnc2ccc(-c3cccnc3)nn12`?
PLK1 PBD block: 0%; L3MBTL1 inh: -3%; VDR inhibitor: 24%; HP1b binding inh: 14%; BAZ2B block: 71µM*; JMJD2A Tudor inh: -15%

How did Cc1ccc(Cn2c(SCC(C)C)nc3c2c(=O)[nH]c(=O)n3C)cc1 do in these assays?
PLK1 PBD block: 24µM*; L3MBTL1 inh: -1%; VDR inhibitor: -12%; HP1b binding inh: inconclusive; BAZ2B block: 2%; JMJD2A Tudor inh: -25%
